Several values for one entry are separate records, joined by “and”; a condition that tells them apart may be missing. Equal entries are not always repeated. The panel holds about 83,000 compounds, 20% with a hit somewhere; the sample as a whole holds those more often.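 Assay: single dose, 48 h. Readout: percent growth (0 = no net growth; negative = cell death). Active: <10.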 Activity calls are given as the source filed them.
What was measured:
Assay in all cases: NCI-60 one-dose screen, 48 h (100 = growth as untreated, 0 = no growth, -100 = all killed)
Details in all cases: 10 µM unless noted
NCI-H226 lung = tested on: NCI-H226 lung
NCI-H322M lung = tested on: NCI-H322M lung
HOP-62 NSCLC = tested on: HOP-62 NSCLC
NCI-H460 lung = tested on: NCI-H460 lung
HOP-92 NSCLC = tested on: HOP-92 NSCLC
NCI-H522 lung = tested on: NCI-H522 lung
A549/ATCC NSCLC = tested on: A549/ATCC NSCLC
786-0 renal = tested on: 786-0 renal
COLO 205 colon = tested on: COLO 205 colon
DU-145 prostate = tested on: DU-145 prostate
K-562 leukemia = tested on: K-562 leukemia
MALME-3M melanoma = tested on: MALME-3M melanoma
MDA-MB-231 breast = tested on: MDA-MB-231 breast
RXF 393 renal = tested on: RXF 393 renal
SF-268 CNS = tested on: SF-268 CNS
SF-295 CNS = tested on: SF-295 CNS
SF-539 CNS = tested on: SF-539 CNS
UACC-257 melanoma = tested on: UACC-257 melanoma
M14 melanoma = tested on: M14 melanoma

Measured: growth

CC(=O)Oc1cc(C(C)C)c(OCCN(C)C)cc1C
-83.3% (active) and 99.8% (inactive): A549/ATCC NSCLC
-91.1% (active) and 97.5% (inactive): UACC-257 melanoma
inactive: NCI-H226 lung 120% and 103% | NCI-H322M lung 102% and 105% | HOP-62 NSCLC 110% and 97.1% | NCI-H460 lung 115% and 103% | HOP-92 NSCLC 107% | NCI-H522 lung 112% and 115% | 786-0 renal 99.6% and 104% | COLO 205 colon 114% and 108% | DU-145 prostate 124% and 118% | K-562 leukemia 115% and 124% | MALME-3M melanoma 97.5% and 106% | MDA-MB-231 breast 103% and 112% | RXF 393 renal 112% and 101% | SF-268 CNS 112% and 109% | SF-295 CNS 103% and 92% | SF-539 CNS 112% and 99.6% | M14 melanoma 99.8%

CC(=O)/C(N=Nc1ccc(S(=O)(=O)c2ccc(N=N/C(C(C)=O)=C(/C)O)cc2)cc1)=C(\C)O
inactive: NCI-H226 lung 114% | NCI-H322M lung 106% | HOP-62 NSCLC 103% | NCI-H460 lung 93.2% | HOP-92 NSCLC 90.3% | NCI-H522 lung 105% | A549/ATCC NSCLC 105% | 786-0 renal 112% | COLO 205 colon 113% | DU-145 prostate 104% | K-562 leukemia 111% | MALME-3M melanoma 106% | MDA-MB-231 breast 113% | RXF 393 renal 165% | SF-268 CNS 101% | SF-295 CNS 118% | SF-539 CNS 112% | UACC-257 melanoma 109% | M14 melanoma 105%

CCN(CC)CCNC(=O)c1ccc(NCN2C(=O)NC(c3ccccc3)(c3ccccc3)C2=O)cc1
inactive: NCI-H226 lung 95.6% and 100% | NCI-H322M lung 112% and 106% | HOP-62 NSCLC 116% and 99.7% | NCI-H460 lung 101% and 114% | HOP-92 NSCLC 86.2% and 105% | NCI-H522 lung 108% and 106% | A549/ATCC NSCLC 95.3% and 107% | 786-0 renal 101% and 115% | COLO 205 colon 124% and 103% | DU-145 prostate 108% and 122% | K-562 leukemia 110% and 108% | MALME-3M melanoma 96.1% | MDA-MB-231 breast 114% and 103% | RXF 393 renal 106% and 118% | SF-268 CNS 102% and 101% | SF-295 CNS 94.1% | SF-539 CNS 104% | UACC-257 melanoma 100% and 106% | M14 melanoma 105% and 96.3%

N#Cc1c(N)nc2c(c(-c3ccc(Cl)cc3)nn2-c2ccccc2)c1C#N
inactive: NCI-H226 lung 97.1% [100 µM] | NCI-H322M lung 104% [100 µM] | HOP-62 NSCLC 96.1% [100 µM] | NCI-H460 lung 96.8% [100 µM] | HOP-92 NSCLC 90.8% [100 µM] | NCI-H522 lung 102% [100 µM] | 786-0 renal 72.2% [100 µM] | COLO 205 colon 117% [100 µM] | DU-145 prostate 101% [100 µM] | K-562 leukemia 97.6% [100 µM] | MALME-3M melanoma 105% [100 µM] | MDA-MB-231 breast 98% [100 µM] | RXF 393 renal 97.1% [100 µM] | SF-268 CNS 93.7% [100 µM] | SF-295 CNS 97.9% [100 µM] | SF-539 CNS 74.1% [100 µM] | UACC-257 melanoma 91.8% [100 µM] | M14 melanoma 106% [100 µM]

CC(NC(=O)CCl)c1ccccc1 (stereo not drawn)
inactive: NCI-H226 lung 96.3% | NCI-H322M lung 106% | HOP-62 NSCLC 107% | NCI-H460 lung 99.7% | HOP-92 NSCLC 89% | NCI-H522 lung 98% | A549/ATCC NSCLC 104% | 786-0 renal 104% | COLO 205 colon 104% | DU-145 prostate 103% | K-562 leukemia 109% | MALME-3M melanoma 99.4% | MDA-MB-231 breast 111% | RXF 393 renal 98.7% | SF-268 CNS 98.3% | SF-295 CNS 102% | SF-539 CNS 104% | UACC-257 melanoma 100% | M14 melanoma 93.8%

COc1ccc(CCO)cc1
inactive: NCI-H226 lung 92.8% | NCI-H322M lung 99% | HOP-62 NSCLC 96.2% | NCI-H460 lung 108% | HOP-92 NSCLC 86.4% | NCI-H522 lung 88.6% | A549/ATCC NSCLC 92.9% | 786-0 renal 99.3% | COLO 205 colon 96.3% | DU-145 prostate 110% | K-562 leukemia 82.9% | MALME-3M melanoma 92.1% | MDA-MB-231 breast 102% | RXF 393 renal 105% | SF-268 CNS 105% | SF-295 CNS 103% | SF-539 CNS 101% | UACC-257 melanoma 96.4% | M14 melanoma 103%

S=c1nn[nH]n1C1CCCCC1
inactive: NCI-H226 lung 102% | NCI-H322M lung 102% | HOP-62 NSCLC 126% | NCI-H460 lung 95.7% | HOP-92 NSCLC 93.2% | NCI-H522 lung 117% | 786-0 renal 99.7% | COLO 205 colon 123% | DU-145 prostate 105% | K-562 leukemia 122% | MALME-3M melanoma 95.8% | MDA-MB-231 breast 116% | RXF 393 renal 148% | SF-268 CNS 105% | SF-295 CNS 97% | SF-539 CNS 106% | UACC-257 melanoma 97.8% | M14 melanoma 100%

CCNCc1ccccc1
inactive: NCI-H226 lung 100% | NCI-H322M lung 100% | HOP-62 NSCLC 102% | NCI-H460 lung 109% | HOP-92 NSCLC 113% | NCI-H522 lung 102% | A549/ATCC NSCLC 102% | 786-0 renal 103% | COLO 205 colon 107% | DU-145 prostate 104% | K-562 leukemia 96.3% | MALME-3M melanoma 101% | MDA-MB-231 breast 110% | RXF 393 renal 118% | SF-268 CNS 104% | SF-295 CNS 105% | SF-539 CNS 102% | UACC-257 melanoma 102% | M14 melanoma 109%

COc1ccc([N+](=O)[O-])cc1OC
inactive: NCI-H226 lung 101% and 98.2% | NCI-H322M lung 105% | HOP-62 NSCLC 98.2% and 109% | NCI-H460 lung 102% and 111% | HOP-92 NSCLC 93.5% and 92.7% | NCI-H522 lung 111% and 93.7% | A549/ATCC NSCLC 93% and 92.9% | 786-0 renal 104% and 95% | COLO 205 colon 112% and 115% | DU-145 prostate 111% and 118% | K-562 leukemia 102% and 103% | MALME-3M melanoma 117% and 104% | MDA-MB-231 breast 111% and 108% | RXF 393 renal 114% and 104% | SF-268 CNS 100% and 108% | SF-295 CNS 102% and 105% | SF-539 CNS 93.9% and 98% | UACC-257 melanoma 90.1% and 95%

Nc1nc(-c2ccccn2)cc(-c2cc(-c3ccccn3)nc(N)n2)n1
inactive: NCI-H226 lung 96.1% | NCI-H322M lung 94.3% | HOP-62 NSCLC 119% | NCI-H460 lung 134% | HOP-92 NSCLC 103% | NCI-H522 lung 107% | A549/ATCC NSCLC 117% | 786-0 renal 112% | COLO 205 colon 118% | DU-145 prostate 119% | K-562 leukemia 114% | MALME-3M melanoma 109% | MDA-MB-231 breast 102% | RXF 393 renal 105% | SF-268 CNS 106% | SF-295 CNS 102% | SF-539 CNS 103% | UACC-257 melanoma 112% | M14 melanoma 100%

CCCCNC(=O)c1ccccc1C
inactive: NCI-H226 lung 94.4% | NCI-H322M lung 89.4% | HOP-62 NSCLC 91.1% | NCI-H460 lung 105% | HOP-92 NSCLC 96.3% | NCI-H522 lung 93.2% | A549/ATCC NSCLC 100% | 786-0 renal 92.9% | COLO 205 colon 98.3% | DU-145 prostate 104% | K-562 leukemia 103% | MALME-3M melanoma 87.4% | MDA-MB-231 breast 103% | RXF 393 renal 94.8% | SF-268 CNS 101% | SF-295 CNS 94.6% | SF-539 CNS 107% | UACC-257 melanoma 100% | M14 melanoma 90.4%

O=[N+]([O-])c1ccc(N/N=C/C2CCCCCC2)c([N+](=O)[O-])c1
inactive: NCI-H226 lung 101% | NCI-H322M lung 78.8% | HOP-62 NSCLC 97% | NCI-H460 lung 94.6% | HOP-92 NSCLC 82.6% | NCI-H522 lung 78.5% | A549/ATCC NSCLC 79.9% | 786-0 renal 96.7% | COLO 205 colon 94.6% | DU-145 prostate 92% | K-562 leukemia 83.4% | MALME-3M melanoma 98% | MDA-MB-231 breast 81.8% | RXF 393 renal 98% | SF-268 CNS 87.4% | SF-295 CNS 98.1% | SF-539 CNS 99.8% | UACC-257 melanoma 96.5%

COc1ccc2nccc(Cl)c2c1
inactive: NCI-H226 lung 85.1% | NCI-H322M lung 97.1% | HOP-62 NSCLC 98.4% | NCI-H460 lung 109% | HOP-92 NSCLC 98.7% | NCI-H522 lung 90.7% | A549/ATCC NSCLC 91.9% | 786-0 renal 94.7% | COLO 205 colon 105% | DU-145 prostate 101% | K-562 leukemia 110% | MALME-3M melanoma 103% | MDA-MB-231 breast 102% | RXF 393 renal 105% | SF-268 CNS 92.8% | SF-295 CNS 107% | SF-539 CNS 104% | UACC-257 melanoma 91.9% | M14 melanoma 107%
